From PMC7862700, “An all-to-all approach to the identification of sequence-specific readers for epigenetic DNA modifications on cytosine”

What was measured:
Assay in all cases: DAPPL (digital affinity profiling via proximity ligation, sequencing); 10 mM Tris-HCl pH 7.5, 50 mM NaCl, 1 mM DTT, 4% glycerol, room temperature, 30 min; GST-TFs on glutathione beads, 16-mer random dsDNA library, 0.1% formaldehyde crosslink after washing; high values mean tight binding
FLI1 = target: T1, FLI1 (Homo sapiens, UniProt Q01543 1-452); details: protein: recombinant; tags: N-terminal GST; dsDNA, one strand shown
T1 sequence: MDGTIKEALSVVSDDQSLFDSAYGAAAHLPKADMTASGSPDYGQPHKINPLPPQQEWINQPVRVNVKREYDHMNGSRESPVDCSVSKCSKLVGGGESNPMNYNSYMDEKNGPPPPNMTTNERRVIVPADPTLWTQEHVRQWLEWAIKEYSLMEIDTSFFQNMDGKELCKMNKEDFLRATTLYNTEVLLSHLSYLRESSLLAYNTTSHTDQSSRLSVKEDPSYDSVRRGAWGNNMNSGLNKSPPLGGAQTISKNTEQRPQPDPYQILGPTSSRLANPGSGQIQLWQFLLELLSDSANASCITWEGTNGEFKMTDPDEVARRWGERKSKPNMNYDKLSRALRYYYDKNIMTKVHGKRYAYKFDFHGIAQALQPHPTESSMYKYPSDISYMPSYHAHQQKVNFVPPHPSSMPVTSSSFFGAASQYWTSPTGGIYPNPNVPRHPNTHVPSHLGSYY
Method in brief: (§1)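 Yeast served to express human transcription factors as GST fusions, which were then captured on glutathione beads and labelled with DNA barcodes. Pooled with a tag-only sample, they were incubated with 200 nmole of a 16-mer random double-stranded DNA library for 30 min at room temperature in Tris/NaCl/DTT/glycerol buffer, washed, crosslinked with 0.1% formaldehyde, ligated by proximity, amplified by PCR and sequenced. Dividing each hexamer's read frequency for a factor by its frequency for the tag-only sample gives the binding signal.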

ELK1 = target: T2, ELK1 (Homo sapiens, UniProt P19419 1-428); details: protein: recombinant; tags: N-terminal GST; dsDNA, one strand shown
T2 sequence: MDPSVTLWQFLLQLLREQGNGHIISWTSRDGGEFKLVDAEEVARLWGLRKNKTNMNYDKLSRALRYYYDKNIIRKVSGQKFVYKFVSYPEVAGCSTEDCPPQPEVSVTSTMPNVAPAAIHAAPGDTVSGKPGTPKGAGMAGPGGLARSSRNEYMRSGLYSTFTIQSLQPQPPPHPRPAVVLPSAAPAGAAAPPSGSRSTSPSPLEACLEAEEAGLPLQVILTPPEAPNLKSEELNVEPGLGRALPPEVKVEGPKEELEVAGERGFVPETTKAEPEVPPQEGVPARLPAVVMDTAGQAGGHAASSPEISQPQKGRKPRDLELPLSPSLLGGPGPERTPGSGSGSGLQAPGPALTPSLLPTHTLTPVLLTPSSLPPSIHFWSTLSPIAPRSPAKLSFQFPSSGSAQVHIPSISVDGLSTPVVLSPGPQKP
Method in brief: as §1

GABPA = target: T3, GABPA (Homo sapiens, UniProt Q06546 1-454); details: protein: recombinant; tags: N-terminal GST; dsDNA, one strand shown
T3 sequence: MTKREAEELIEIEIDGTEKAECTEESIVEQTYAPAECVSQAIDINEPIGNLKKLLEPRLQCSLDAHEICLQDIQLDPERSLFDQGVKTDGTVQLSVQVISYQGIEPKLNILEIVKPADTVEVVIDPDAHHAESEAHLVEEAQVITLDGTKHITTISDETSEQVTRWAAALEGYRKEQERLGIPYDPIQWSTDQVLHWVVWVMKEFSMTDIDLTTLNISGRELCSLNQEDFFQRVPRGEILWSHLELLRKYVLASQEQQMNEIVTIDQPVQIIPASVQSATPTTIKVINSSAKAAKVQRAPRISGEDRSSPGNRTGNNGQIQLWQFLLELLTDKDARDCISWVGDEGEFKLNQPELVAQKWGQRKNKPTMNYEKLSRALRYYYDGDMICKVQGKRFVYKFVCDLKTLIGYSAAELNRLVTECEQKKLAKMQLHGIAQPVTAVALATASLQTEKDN
Method in brief: as §1

ERG = target: T4, ERG (Homo sapiens, UniProt P11308 1-479); details: protein: recombinant; tags: N-terminal GST; dsDNA, one strand shown
T4 sequence: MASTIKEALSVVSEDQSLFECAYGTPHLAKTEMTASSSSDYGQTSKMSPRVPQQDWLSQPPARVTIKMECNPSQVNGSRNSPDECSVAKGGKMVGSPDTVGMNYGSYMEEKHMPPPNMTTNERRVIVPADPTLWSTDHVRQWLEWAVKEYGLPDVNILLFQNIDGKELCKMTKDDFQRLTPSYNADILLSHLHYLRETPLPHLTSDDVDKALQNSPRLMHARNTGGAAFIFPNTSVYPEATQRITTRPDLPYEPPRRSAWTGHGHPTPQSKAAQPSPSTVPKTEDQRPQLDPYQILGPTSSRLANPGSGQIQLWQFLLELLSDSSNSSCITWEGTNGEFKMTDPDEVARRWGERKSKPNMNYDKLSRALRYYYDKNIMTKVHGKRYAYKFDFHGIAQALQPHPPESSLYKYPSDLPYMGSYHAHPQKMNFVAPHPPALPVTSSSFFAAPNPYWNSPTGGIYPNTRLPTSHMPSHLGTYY
Method in brief: as §1

ELF1 = ELF1 (Homo sapiens, UniProt P32519 1-619); details: protein: recombinant; tags: N-terminal GST; dsDNA, one strand shown
ELF1, sequence (P32519 whole entry): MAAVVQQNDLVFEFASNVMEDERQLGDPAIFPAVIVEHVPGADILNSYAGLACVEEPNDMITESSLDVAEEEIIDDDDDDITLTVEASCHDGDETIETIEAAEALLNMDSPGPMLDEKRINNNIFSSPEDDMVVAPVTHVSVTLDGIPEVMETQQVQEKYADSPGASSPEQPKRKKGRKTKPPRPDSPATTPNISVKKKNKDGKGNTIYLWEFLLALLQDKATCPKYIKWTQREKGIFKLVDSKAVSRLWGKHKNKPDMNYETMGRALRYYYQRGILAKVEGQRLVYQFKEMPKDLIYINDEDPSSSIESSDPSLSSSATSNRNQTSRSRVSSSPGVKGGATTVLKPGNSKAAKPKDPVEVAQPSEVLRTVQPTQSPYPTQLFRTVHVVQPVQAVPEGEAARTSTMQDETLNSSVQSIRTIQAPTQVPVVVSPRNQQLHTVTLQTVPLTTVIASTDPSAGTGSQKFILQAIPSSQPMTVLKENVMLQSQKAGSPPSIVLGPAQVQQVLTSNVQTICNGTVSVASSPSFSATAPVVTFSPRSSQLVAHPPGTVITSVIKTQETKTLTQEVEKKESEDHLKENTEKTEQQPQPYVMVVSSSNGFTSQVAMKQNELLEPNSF
Method in brief: as §1

EHF = target: T5, EHF (Homo sapiens, UniProt Q9NZC4 1-300); details: protein: recombinant; tags: N-terminal GST; dsDNA, one strand shown
T5 sequence: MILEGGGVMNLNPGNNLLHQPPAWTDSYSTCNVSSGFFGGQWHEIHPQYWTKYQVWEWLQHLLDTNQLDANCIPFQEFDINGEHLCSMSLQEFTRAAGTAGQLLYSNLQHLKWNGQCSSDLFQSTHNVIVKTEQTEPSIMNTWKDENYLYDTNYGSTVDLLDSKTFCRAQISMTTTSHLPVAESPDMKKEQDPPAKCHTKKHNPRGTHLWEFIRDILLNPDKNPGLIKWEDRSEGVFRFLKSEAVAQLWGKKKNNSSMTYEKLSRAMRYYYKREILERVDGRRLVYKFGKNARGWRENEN
Method in brief: as §1

SPI1 = SPI1 (Homo sapiens, UniProt P17947 1-270); details: protein: recombinant; tags: N-terminal GST; dsDNA, one strand shown
Method in brief: as §1

SPIB = SPIB (Homo sapiens, UniProt Q01892 1-262); details: protein: recombinant; tags: N-terminal GST; dsDNA, one strand shown
SPIB, sequence (Q01892 whole entry): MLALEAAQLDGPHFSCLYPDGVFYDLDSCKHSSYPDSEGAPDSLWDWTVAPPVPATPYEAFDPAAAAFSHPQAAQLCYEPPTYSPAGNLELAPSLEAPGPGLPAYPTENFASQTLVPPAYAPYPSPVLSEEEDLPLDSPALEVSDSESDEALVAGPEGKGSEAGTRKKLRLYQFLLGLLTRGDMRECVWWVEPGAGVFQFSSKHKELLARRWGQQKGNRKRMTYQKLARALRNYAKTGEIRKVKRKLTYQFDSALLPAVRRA
Method in brief: as §1

ELK3 = target: T6, ELK3 (Homo sapiens, UniProt P41970 1-407); details: protein: recombinant; tags: N-terminal GST; dsDNA, one strand shown
T6 sequence: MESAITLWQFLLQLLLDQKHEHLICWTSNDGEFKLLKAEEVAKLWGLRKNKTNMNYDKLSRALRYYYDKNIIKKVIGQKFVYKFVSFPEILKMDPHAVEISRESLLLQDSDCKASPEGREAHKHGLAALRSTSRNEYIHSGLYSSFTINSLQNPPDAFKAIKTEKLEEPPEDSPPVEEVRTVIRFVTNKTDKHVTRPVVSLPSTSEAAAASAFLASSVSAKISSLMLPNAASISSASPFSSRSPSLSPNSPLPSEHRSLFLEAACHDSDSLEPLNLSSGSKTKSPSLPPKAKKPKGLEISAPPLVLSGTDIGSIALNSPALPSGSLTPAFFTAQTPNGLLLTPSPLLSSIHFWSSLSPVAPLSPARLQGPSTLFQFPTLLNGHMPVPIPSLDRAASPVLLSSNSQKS
Method in brief: as §1

FEV = target: T7, FEV (Homo sapiens, UniProt Q99581 1-238); details: protein: recombinant; tags: N-terminal GST; dsDNA, one strand shown
T7 sequence: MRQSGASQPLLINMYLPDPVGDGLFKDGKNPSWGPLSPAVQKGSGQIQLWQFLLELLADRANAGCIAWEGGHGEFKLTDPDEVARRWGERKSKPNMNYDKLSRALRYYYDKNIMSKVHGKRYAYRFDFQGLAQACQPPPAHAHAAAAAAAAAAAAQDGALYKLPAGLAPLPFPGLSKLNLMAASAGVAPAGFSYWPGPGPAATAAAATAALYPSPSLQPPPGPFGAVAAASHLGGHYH
Method in brief: as §1

ETV5 = ETV5 (Homo sapiens, UniProt P41161 1-510); details: protein: recombinant; tags: N-terminal GST; dsDNA, one strand shown
ETV5, sequence (P41161 whole entry): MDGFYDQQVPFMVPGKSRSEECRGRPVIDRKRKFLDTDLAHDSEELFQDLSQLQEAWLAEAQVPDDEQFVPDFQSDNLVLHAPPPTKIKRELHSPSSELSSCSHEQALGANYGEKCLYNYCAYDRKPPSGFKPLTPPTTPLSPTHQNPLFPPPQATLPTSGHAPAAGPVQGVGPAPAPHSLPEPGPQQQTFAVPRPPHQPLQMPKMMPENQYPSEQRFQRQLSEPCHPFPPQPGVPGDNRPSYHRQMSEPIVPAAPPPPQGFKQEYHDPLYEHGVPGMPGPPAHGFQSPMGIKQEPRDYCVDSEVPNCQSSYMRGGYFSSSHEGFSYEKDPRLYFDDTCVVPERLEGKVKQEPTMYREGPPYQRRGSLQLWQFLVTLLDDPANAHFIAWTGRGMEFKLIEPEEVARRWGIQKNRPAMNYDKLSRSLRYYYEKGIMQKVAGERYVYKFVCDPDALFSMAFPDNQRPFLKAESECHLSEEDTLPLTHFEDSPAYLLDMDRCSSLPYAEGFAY
Method in brief: as §1

HSF1 = HSF1 (Homo sapiens, UniProt Q00613 1-529); details: protein: recombinant; tags: N-terminal GST; chain copies: 3; dsDNA, one strand shown
HSF1, sequence (Q00613 whole entry): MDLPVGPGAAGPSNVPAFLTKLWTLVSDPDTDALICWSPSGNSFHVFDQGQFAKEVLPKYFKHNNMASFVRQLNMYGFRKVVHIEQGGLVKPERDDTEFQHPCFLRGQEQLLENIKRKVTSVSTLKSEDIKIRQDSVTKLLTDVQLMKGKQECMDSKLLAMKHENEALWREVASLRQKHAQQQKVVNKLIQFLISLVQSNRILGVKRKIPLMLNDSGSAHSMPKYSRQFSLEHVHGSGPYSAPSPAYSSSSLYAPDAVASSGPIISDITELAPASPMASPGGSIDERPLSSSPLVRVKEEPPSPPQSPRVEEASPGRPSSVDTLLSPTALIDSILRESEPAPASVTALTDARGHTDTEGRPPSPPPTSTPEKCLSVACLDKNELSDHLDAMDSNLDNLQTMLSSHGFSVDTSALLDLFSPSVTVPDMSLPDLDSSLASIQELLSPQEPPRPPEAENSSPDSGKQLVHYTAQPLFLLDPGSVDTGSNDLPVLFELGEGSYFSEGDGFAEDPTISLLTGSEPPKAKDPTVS
Method in brief: as §1

SPIC = target: T8, SPIC (Homo sapiens, UniProt Q8N5J4 1-248); details: protein: recombinant; tags: N-terminal GST; dsDNA, one strand shown
T8 sequence: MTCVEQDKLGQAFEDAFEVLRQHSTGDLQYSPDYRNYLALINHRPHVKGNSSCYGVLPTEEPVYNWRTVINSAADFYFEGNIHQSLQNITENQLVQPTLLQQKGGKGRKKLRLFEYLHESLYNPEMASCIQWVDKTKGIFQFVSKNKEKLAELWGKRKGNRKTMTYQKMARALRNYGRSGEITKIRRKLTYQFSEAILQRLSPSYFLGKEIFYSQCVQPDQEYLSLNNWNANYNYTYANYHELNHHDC
Method in brief: as §1

ELF4 = ELF4 (Homo sapiens, UniProt Q99607 1-663); details: protein: recombinant; tags: N-terminal GST; dsDNA, one strand shown
ELF4, sequence (Q99607 whole entry): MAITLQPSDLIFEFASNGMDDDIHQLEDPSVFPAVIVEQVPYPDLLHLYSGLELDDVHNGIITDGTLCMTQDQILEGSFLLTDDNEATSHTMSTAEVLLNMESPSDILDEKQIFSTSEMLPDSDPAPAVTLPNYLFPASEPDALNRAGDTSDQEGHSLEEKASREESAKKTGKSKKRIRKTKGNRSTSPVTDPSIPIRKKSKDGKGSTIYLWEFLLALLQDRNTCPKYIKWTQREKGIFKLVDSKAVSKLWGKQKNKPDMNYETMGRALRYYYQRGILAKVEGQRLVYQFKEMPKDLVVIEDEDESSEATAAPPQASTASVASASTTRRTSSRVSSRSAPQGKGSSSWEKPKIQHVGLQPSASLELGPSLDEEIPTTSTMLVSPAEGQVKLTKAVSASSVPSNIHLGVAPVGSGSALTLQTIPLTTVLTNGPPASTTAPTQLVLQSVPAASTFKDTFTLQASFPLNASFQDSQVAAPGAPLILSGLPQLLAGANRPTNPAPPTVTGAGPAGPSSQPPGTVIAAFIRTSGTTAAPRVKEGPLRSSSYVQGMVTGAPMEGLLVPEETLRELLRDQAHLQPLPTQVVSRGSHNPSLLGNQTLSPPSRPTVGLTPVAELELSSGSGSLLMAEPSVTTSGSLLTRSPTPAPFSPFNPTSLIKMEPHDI
Method in brief: as §1

ELK4 = target: T9, ELK4 (Homo sapiens, UniProt P28324-2 1-405); details: protein: recombinant; tags: N-terminal GST; dsDNA, one strand shown
T9 sequence: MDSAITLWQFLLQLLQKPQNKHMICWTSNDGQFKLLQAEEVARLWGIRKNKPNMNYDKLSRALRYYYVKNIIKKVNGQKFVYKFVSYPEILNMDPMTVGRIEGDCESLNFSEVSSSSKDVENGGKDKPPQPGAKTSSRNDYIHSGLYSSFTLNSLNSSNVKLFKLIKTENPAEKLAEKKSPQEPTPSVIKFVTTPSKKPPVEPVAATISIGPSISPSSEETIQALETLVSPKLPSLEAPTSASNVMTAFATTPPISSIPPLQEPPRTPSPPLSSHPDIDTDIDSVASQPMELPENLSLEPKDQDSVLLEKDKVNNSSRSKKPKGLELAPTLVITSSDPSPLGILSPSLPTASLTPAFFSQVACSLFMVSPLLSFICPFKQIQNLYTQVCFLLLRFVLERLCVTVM
Method in brief: as §1

ETV2 = target: T10, ETV2 (Homo sapiens, UniProt O00321 1-342); details: protein: recombinant; tags: N-terminal GST; dsDNA, one strand shown
T10 sequence: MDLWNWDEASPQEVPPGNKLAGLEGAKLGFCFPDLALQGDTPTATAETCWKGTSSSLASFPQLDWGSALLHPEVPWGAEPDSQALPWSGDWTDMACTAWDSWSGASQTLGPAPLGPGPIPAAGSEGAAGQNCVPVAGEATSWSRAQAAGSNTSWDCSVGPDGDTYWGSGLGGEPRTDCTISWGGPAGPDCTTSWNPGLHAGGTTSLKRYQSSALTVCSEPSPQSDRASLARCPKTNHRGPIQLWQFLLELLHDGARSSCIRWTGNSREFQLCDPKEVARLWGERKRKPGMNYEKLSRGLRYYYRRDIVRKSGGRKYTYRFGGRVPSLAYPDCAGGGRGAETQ
Method in brief: as §1

ELF3 = target: T11, ELF3 (Homo sapiens, UniProt P78545 1-371); details: protein: recombinant; tags: N-terminal GST; dsDNA, one strand shown
T11 sequence: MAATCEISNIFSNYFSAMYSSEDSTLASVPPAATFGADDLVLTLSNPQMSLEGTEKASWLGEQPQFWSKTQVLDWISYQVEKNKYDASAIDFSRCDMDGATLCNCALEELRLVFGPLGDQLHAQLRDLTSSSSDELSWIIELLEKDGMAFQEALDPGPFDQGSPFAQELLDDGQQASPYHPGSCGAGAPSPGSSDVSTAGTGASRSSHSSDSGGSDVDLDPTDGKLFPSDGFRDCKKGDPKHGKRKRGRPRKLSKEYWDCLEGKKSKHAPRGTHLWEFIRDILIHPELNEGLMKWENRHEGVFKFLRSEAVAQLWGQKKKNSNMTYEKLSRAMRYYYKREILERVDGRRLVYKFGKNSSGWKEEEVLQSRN
Method in brief: as §1

CRX = CRX (Homo sapiens, UniProt O43186 1-299); details: protein: recombinant; tags: N-terminal GST; dsDNA, one strand shown
CRX, sequence (O43186 whole entry): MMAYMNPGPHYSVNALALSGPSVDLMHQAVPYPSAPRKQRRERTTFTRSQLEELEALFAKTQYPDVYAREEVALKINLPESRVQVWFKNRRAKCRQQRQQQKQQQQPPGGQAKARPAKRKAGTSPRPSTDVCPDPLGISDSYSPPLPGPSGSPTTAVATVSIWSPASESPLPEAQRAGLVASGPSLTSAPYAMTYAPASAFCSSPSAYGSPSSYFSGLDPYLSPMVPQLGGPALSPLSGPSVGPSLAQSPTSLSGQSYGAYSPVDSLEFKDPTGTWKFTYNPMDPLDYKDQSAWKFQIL
Method in brief: as §1

ETV1 = ETV1 (Homo sapiens, UniProt P50549 1-477); details: protein: recombinant; tags: N-terminal GST; dsDNA, one strand shown
ETV1, sequence (P50549 whole entry): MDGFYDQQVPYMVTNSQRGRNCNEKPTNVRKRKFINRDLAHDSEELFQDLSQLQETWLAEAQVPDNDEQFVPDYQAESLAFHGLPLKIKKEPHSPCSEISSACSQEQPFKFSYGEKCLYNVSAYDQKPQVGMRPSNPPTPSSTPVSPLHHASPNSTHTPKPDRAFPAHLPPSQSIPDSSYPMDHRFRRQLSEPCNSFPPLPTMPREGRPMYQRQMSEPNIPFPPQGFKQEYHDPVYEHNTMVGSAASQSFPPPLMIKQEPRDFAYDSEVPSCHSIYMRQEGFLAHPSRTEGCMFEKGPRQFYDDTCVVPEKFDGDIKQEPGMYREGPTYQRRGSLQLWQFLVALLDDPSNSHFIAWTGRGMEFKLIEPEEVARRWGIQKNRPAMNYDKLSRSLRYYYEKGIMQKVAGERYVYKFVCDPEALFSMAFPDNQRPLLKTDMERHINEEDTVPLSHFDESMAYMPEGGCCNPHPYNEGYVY
Method in brief: as §1

Q: Which binding signal (FLI1) does the source give for CTACTC here?
A: 1.42 fold enrichment (6-mer frequency, TF over GST control)

Q: What about the binding signal (ELK1) of the same sequence?
A: 1.36 fold enrichment (6-mer frequency, TF over GST control)

Q: What about the binding signal (GABPA) of the same sequence?
A: 1.51 fold enrichment (6-mer frequency, TF over GST control)

Q: And the binding signal (ERG)?
A: 1.38 fold enrichment (6-mer frequency, TF over GST control)

Q: And the binding signal (ELF1)?
A: 1.44 fold enrichment (6-mer frequency, TF over GST control)

Q: And the binding signal (EHF)?
A: 1.38 fold enrichment (6-mer frequency, TF over GST control)

Q: What about the binding signal (SPI1) of the same sequence?
A: 1.47 fold enrichment (6-mer frequency, TF over GST control)

Q: And the binding signal (SPIB)?
A: 1.59 fold enrichment (6-mer frequency, TF over GST control)

Q: What about the binding signal (ELK3) of the same sequence?
A: 1.46 fold enrichment (6-mer frequency, TF over GST control)

Q: What about the binding signal (FEV) of the same sequence?
A: 1.37 fold enrichment (6-mer frequency, TF over GST control)

Q: And the binding signal (ETV5)?
A: 1.35 fold enrichment (6-mer frequency, TF over GST control)

Q: What about the binding signal (HSF1) of the same sequence?
A: 1.32 fold enrichment (6-mer frequency, TF over GST control)

Q: And the binding signal (SPIC)?
A: 1.21 fold enrichment (6-mer frequency, TF over GST control)

Q: What about the binding signal (ELF4) of the same sequence?
A: 1.37 fold enrichment (6-mer frequency, TF over GST control)

Q: What about the binding signal (ELK4) of the same sequence?
A: 1.41 fold enrichment (6-mer frequency, TF over GST control)

Q: What about the binding signal (ETV2) of the same sequence?
A: 1.38 fold enrichment (6-mer frequency, TF over GST control)

Q: What about the binding signal (ELF3) of the same sequence?
A: 1.32 fold enrichment (6-mer frequency, TF over GST control)

Q: What about the binding signal (CRX) of the same sequence?
A: 1.28 fold enrichment (6-mer frequency, TF over GST control)

Q: And the binding signal (ETV1)?
A: 1.32 fold enrichment (6-mer frequency, TF over GST control)
